From PubChem
The sample as a whole holds a higher share of hits than the screen did.
Tg IFNy HTS: inhibitors of Toxoplasma gondii growth with IFN-gamma | AID 1259416 | activity change, negative = inhibition, % (concentration not given with the values) | Toxoplasma gondii growth in IFN-gamma-treated host cells; hits give low values | 69,000 tested, 3.8% active; in the data active = activity change below about -70%, passing the limit was not always enough;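 also: host cells are HeLa cells infected with Toxoplasma gondii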
Numbers stand for hits; i = inactive; ! = a repeat was not active.

SMILES	Tg IFNy HTS
CCCn1ccnc1CN1CCCC(c2nn(C)c(=O)n2CC)C1 (stereo not drawn)	i
Cc1csc(NC(=O)CN2CCC(c3ccc(F)cc3)CC2)n1	i
O=C1c2nccnc2C(=O)N1C(c1ccccc1)c1ccccc1	i
Nc1nc(Cl)nc2c1ncn2[C@@H]1O[C@H](CO)[C@@H](O)[C@H]1O	i
Cc1noc(C)c1NC(=O)Nc1ccc2c(c1)C(=O)N([C@@H](C)CO)C[C@H](C)[C@@H](CN(C)S(=O)(=O)c1cccs1)OCCCC[C@@H](C)O2	i
O=C1Cc2cc(N3CC(C(=O)O)CC3=O)ccc2N1 (stereo not drawn)	i
Oc1cc(-c2cccc(Cl)c2)cc2c1OCCN(Cc1cscn1)C2	i
Cc1ccc(F)cc1S(=O)(=O)N1CCC(c2nc(C(=O)N3CCCCC3)c(C)o2)CC1	-77
Cc1nc(C)c(C(=O)N2CCc3cc(-c4csc(C5CC5)n4)ccc32)s1	-109.0
CC(C)C(NC(=O)c1cc(-c2ccncc2)c2cnccc2n1)c1cccs1 (stereo not drawn)	-87
Cc1ccc(C(=O)Nc2ccc(CN3CCN(C)CC3)c(C(F)(F)F)c2)cc1C#Cc1cnc2[nH]ncc2c1	-80
Cc1ccc2cccc(NC(=O)CCS(=O)(=O)c3cccc4cccnc34)c2n1	i
Cc1nc(CN2CCC(O)(c3ccccc3F)CC2)c2ccccn12	i
CN(C)C(=O)Cn1nc(-c2cccs2)n(-c2ccncc2)c1=O	i
CCCc1ccc(C(=O)N2Cc3c(CN4CCCCC4)nn(C)c3C2)cc1	-79
FC(F)(F)c1cccc(OCc2ccc(-c3ncns3)cc2)c1	i
CCN(CC)c1ncnc2c1cnn2CC(=O)NCc1ccc2c(c1)OCO2	i
CCOC(=O)CSc1nc2ccccc2c(=O)n1CCc1ccc(OC)c(OC)c1	i
COC(=O)c1cc(C)nc2c1c(=O)n(Cc1nc(-c3ccc(OC)c(OC)c3)oc1C)c(=O)n2C	i
O=c1nc(N2CCCCC2)ccn1-c1nc(-c2ccccc2)sc1-c1ccccc1	i
O=C(O)CCn1c(=O)sc2ccccc21	i
Nc1c(C(=O)NC2CCCCC2)nnn1-c1ccc2c(c1)OCCO2	i
Cc1noc2ncnc(SCC(=O)c3ccc(Cl)cc3)c12	i
C[C@H]1CCCCO[C@@H](CN(C)C(=O)Nc2ccc(C(F)(F)F)cc2)[C@@H](C)CN([C@@H](C)CO)C(=O)c2cc(NS(=O)(=O)c3cn(C)cn3)ccc2O1	i
COc1cccc(-c2nc3c(s2)CN(S(=O)(=O)c2ccc(F)c(Cl)c2)CC3)c1	i
SMILES	Tg IFNy HTS
C=C1SC(=Nc2cccc(OC)c2)N(C(=O)C(c2ccccc2)C2CCCC2)C1(C)C (stereo not drawn)	-90
O=C(C1CC1)N1CC[C@@H]2[C@@H](CO)Nc3ccc(Br)cc3[C@@H]21	i
Cc1cc(=O)n(CC(=O)Nc2nnc(CCc3ccccc3)s2)c2ccccc12	i
C[C@H]1CN([C@@H](C)CO)C(=O)CCCn2cc(nn2)CO[C@H]1CN(C)C(=O)CCC(F)(F)F	i
O=C(OOC(=O)c1ccccc1)c1ccccc1	i
COc1ccc(CCN(C)CCCOc2ccc(S(=O)(=O)c3c(C(C)C)c4ccccc4n3C)cc2)cc1OC	-73
CCCC(=O)Nc1ccc2c(c1)C(=O)N(C)[C@@H]1CC[C@H](CC(=O)NCc3cccc(F)c3)O[C@H]1CO2	i
N#Cc1cc2c(c3c1CCc1ccccc1-3)-c1ccccc1CC2	-80.0
O=C(CC(C(=O)O)c1c[nH]c2ccccc12)c1ccccc1 (stereo not drawn)	i
N#C[C@H]1[C@@H](c2ccccc2/C=C/c2ccccc2)[C@@H](CO)N1S(=O)(=O)c1cccc(F)c1	i
O=S(=O)(N1CCCCCC1)N1CCCN(S(=O)(=O)N2CCCCCC2)CC1	i
CC1(C)Oc2ccc(S(=O)(=O)N3CCC(O)(c4cccnc4)CC3)cc2NC1=O	i
Cc1ccc(NC(=O)c2c(O)c3cccnc3[nH]c2=O)cc1	i
CCOc1c(N2CCN(c3c(OCC)c(=O)c3=O)CC2)c(=O)c1=O	i
CCC(=O)N1CCc2c([nH]c3ccccc23)C12C(=O)N(C)c1ccc(Br)cc12 (stereo not drawn)	i
O=C(CN1CCOCC1)N1CC[C@@H]2[C@H](CO)Nc3ccc(Br)cc3[C@@H]21	i
COC(=O)c1c(NCc2cccc(OC)c2)c2cccc(Cl)c2[nH]c1=O	i
CN(C)CCCNC(=O)c1ccc2ccc(N3CCN(Cc4cccnc4)CC3)n2c1	-86.8
COc1ccccc1-c1ccc([C@@H]2[C@@H](CO)N3CCCCN(C(=O)c4cccnc4)C[C@@H]23)cc1	i
CO[C@@H]1CCN(C(=O)NCc2cccc(F)c2)[C@H]1Cc1cnn(C)c1	i
COc1cccc(CNC(=O)C[C@@H]2CC[C@@H]3[C@@H](COc4ccc(NC(=O)c5cccs5)cc4C(=O)N3C)O2)c1	i
CNC(=S)N1N=C(c2c(-c3ccccc3)c3cc(Cl)ccc3[nH]c2=O)CC1c1ccccc1OC (stereo not drawn)	i
O=C(CCCc1ccc(-c2ccccc2F)cc1)Nc1ccc(O)cc1	-80
O=C(Cn1ncc2c(N3CCN(c4ccccn4)CC3)ncnc21)Nc1ccccc1C(F)(F)F	i
CCCN1C(=O)CCc2cc(NC(=O)c3ccsc3)ccc21	i
SMILES	Tg IFNy HTS
CO[C@H]1CN(C)C(=O)c2cc(NC(=O)c3ccc(Oc4ccccc4)cc3)ccc2OC[C@@H](C)NC[C@H]1C	i
COc1ccc(S(=O)(=O)N(C)C[C@H]2Oc3c(NC(=O)c4nc5ccccc5s4)cccc3C(=O)N([C@@H](C)CO)C[C@@H]2C)cc1	-78
CC1CCCCN1C(=O)c1ccnn1-c1ccc2ccc(-c3ccccc3)cn12 (stereo not drawn)	-85.5
Cc1nc(CN(Cc2ccc3c(C)cc(=O)oc3c2)C(C)C)no1	i
Cc1ccc2[nH]cc(CCN3CC(C(=O)NC4CCCCCCC4)CC3=O)c2c1 (stereo not drawn)	i
O=C(CSc1ncnc2sc3c(c12)CCCC3)Nc1nccs1	i
CCCCN1CCC(c2cc(N)n3nc(C(C)(C)C)cc3n2)CC1	i
